Results on 8 compounds are retold here after PubChem BioAssay (NCATS).

Assay [1] concerns the target Lysosomal acid glucosylceramidase (Homo sapiens) (UniProt P04062). Description: Glucocerebrosidase-p2 (AID 348; in the data active = potency below about 10 µM; note: potency is the fitted concentration of half-maximal effect). Particulars: purified GBA, blue fluorogenic substrate, 40 min. A digest of the protocol: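 Compounds titrated from 0.6 nM upwards against 0.2 nM enzyme in pH 5.9 citric acid/KH2PO4, taurocholate, tween-20; blue fluorogenic substrate 80 uM, 40 min room temperature, stopped and read Ex 365/Em 440 for AC50.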

Assay [2] can be described thus: AP1 Signaling Pathway (AID 357).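 Note: ME-180 reporter cells stimulated with EGF at its EC50 level; % is set by controls: 0 for no effect and ±100 for the full control effect.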 Particulars: ME-180 AP-1-bla reporter, EGF-induced, beta-lactamase ratio, 5 h; at 7.69 µM (top of the series) unless noted. A digest of the protocol: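 A ratiometric CCF4 readout (405 nm excitation; 460 and 530 nm emission) quantified AP-1-driven beta-lactamase in ME-180 cells after 5 h with compound and EC50 EGF; AC50 values were derived for activators and inhibitors.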

Assay [3] addresses Cytochrome P450 1A2 (Homo sapiens) (UniProt P05177). Put plainly: p450-cyp1a2 (AID 410; calls by dose curve; note: potency is the fitted concentration of half-maximal effect). Particulars: recombinant CYP1A2, luciferin-ME demethylation, luminescence; series mostly up to 11.4 µM. The gist of the method: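 20nM CYP1A2 with 100uM Luciferin-ME (at Km) in 100mM KPO4; compound preincubated 10 min, NADPH regeneration added, 60 min at room temperature. Luciferin quantified by luminescence after detection reagent; normalized to 57 uM furafylline.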

Assay [4] is described as follows: NFAT Signaling Pathway (AID 444).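 Note: carbachol stimulus at about its EC50 of 1 µM final; % is set by controls: 0 for no effect and ±100 for the full control effect.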 Particulars: Jurkat NFAT-bla M1, carbachol, beta-lactamase ratio, 5 h; at 7.69 µM (top of the series) unless noted. The gist of the method: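 Jurkat cells with NFAT-driven β-lactamase reporter and co-expressed M1 receptor, stimulated with carbachol (final 1 uM, ~EC50), compound titration, 5 h at 37 °C. CCF4 loaded 1 h at RT; 460/530 nm ratio gave %activity and AC50.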

A short description of assay [5]: Stat Signaling Pathway (AID 446).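 Note: ME-180 cervical cancer cells given 40 pM IL-6 alongside compound; SIE-controlled beta-lactamase reporter measured as 460/530 nm FRET emission ratio; % is set by controls: 0 for no effect and ±100 for the full control effect.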 To be noted: ME-180 SIE beta-lactamase reporter, IL-6 stimulated, 5 h; at 7.69 µM (top of the series) unless noted. The gist of the method:
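ME-180 cells carrying a SIE-driven beta-lactamase reporter are stimulated with 40 pM IL-6 for 5 h at 37C in the presence of compound. The 460/530 nm FRET substrate ratio is read after 2.5 h at RT. Data are normalised to 300 pM IL-6 and to 125 nM JAK inhibitor controls.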

The target in assay [6] is Glucocorticoid receptor (Homo sapiens) (UniProt P04150). Put plainly: GR-GFP Redistribution (AID 450;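 active = compounds whose dose series gives a full or clear partial fitted curve of increased nuclear translocation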; note: potency is the fitted concentration of half-maximal effect). Particulars: U2OS GR-GFP nuclear translocation, laser cytometry, 2 h.
Glucocorticoid receptor (Homo sapiens), sequence (P04150 whole entry, looked up, the tested form may be a part): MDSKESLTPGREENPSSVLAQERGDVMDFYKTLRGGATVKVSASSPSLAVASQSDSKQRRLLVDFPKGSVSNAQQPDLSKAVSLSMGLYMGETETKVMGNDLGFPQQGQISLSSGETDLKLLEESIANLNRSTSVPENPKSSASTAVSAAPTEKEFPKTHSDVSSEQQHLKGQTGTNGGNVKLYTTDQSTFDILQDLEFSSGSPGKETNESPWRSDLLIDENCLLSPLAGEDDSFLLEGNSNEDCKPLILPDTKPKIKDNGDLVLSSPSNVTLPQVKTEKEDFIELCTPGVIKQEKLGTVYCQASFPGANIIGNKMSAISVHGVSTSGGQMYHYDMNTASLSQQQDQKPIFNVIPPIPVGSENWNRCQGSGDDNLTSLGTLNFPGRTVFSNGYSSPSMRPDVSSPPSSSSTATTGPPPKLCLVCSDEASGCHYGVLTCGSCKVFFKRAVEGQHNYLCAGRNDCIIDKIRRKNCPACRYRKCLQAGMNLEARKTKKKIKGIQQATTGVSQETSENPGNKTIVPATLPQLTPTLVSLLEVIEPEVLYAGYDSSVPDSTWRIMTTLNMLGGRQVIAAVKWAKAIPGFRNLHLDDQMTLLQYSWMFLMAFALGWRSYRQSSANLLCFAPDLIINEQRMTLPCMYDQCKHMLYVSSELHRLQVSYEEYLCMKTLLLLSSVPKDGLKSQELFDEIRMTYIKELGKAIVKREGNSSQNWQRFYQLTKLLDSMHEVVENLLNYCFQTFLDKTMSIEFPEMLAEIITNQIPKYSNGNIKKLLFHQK
Assay [7] has the same target. Description: GR-EFC Redistribution (AID 451; calls by dose curve; note: potency is the fitted concentration of half-maximal effect). To be noted: CHO-K1 GR-EFC translocation, beta-gal luminescence, 2 h. A digest of the protocol: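 CHO-K1 cells expressing nuclear EA and GR-ED fragments of b-gal; compounds titrated up to 46 uM final, 2 h at 37 C. GR nuclear translocation read as complemented b-gal luminescence after 1 h RT detection.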
For assay [8], the target named is Mitogen-activated protein kinase 10 (Mus musculus) (UniProt Q61831). Description: JNK3 AlphaScreen Assay (AID 530).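 Note: kinase came from lysate of stimulated human HepG2 cells; signal reports phosphorylation of biotinylated GST-cJun 1-79 at Ser73 with 10 µM ATP; % is set by controls: 0 for no effect and ±100 for the full control effect.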 To be noted: JNK3 lysate, c-Jun phosphorylation; series mostly up to 11.4 µM. A digest of the protocol:
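Pre-activated (IL-1β/TNFα) JNK3 in HepG2 lysates phosphorylates biotin-GST-cJun(1-79), 10 uM ATP; anti-phospho-cJun(Ser73) AlphaScreen read at room temperature, pH 7.6 Tris buffer. Compounds pre-incubated 15 min as titrations.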
A general note: Bead proximity is the source of the signal in Alpha formats.

Assay [9] deals with 3',5'-cyclic-AMP phosphodiesterase 4B (Homo sapiens) (UniProt Q07343). Put plainly: qHTS Assay for Inhibitors of PDE-IV (AID 607; active = well fitted activation curve with a large enough effect in the main read-out, with a control signal flat, not every such curve was filed as active; note: % of control where 0% means no effect). Particulars: HEK293 ACTOne CNG channel cells, membrane potential fluorescence; series mostly up to 22.9 µM. A digest of the protocol: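 HEK293 ACTOne cells with CNG channel (1000/well), endogenous PDE4; membrane potential dye, compounds up to 22.9 uM final. Fluorescence Ex 535/Em 590; RO 20-1724 (100 uM final) as reference.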
3',5'-cyclic-AMP phosphodiesterase 4B (Homo sapiens), sequence (Q07343 whole entry, looked up): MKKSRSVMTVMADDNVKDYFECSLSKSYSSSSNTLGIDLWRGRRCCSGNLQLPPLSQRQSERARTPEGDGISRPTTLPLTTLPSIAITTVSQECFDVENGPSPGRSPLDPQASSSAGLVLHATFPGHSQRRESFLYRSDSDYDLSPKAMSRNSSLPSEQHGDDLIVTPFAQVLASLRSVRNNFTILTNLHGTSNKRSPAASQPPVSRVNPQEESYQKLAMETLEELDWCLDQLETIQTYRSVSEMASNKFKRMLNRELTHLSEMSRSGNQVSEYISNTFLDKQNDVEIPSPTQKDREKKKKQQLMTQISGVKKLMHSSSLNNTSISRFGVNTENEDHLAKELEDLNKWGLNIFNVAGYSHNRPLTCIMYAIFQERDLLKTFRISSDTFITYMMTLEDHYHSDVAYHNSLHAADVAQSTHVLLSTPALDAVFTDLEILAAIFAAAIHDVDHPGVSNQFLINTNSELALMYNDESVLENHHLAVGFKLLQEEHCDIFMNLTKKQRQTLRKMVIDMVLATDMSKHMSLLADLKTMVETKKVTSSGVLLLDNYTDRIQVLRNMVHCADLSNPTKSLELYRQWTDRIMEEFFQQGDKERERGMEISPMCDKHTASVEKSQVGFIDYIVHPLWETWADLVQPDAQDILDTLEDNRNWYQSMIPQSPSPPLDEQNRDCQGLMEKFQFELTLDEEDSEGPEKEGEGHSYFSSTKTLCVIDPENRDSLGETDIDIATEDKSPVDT
A general note: Quantitative high-throughput screening tests each substance at several concentrations.

Assay [10] in a line: qHTS Assay for Identification of Small Molecule Agonists for Hypoxia Response Element Signaling Pathway (AID 914; active = well fitted activation curve with a large enough effect in the signal ratio, with a control signal flat, not every such curve was filed as active; the % refers to the signal ratio; note: % of control where 0% means no effect). To be noted: ME-180 (cervical carcinoma) HRE-bla reporter, beta-lactamase ratio, CoCl2, 17 h; activation: active compounds read high. The gist of the method: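 qHTS titration; ME-180 HRE-bla cells; EC50 CoCl2 co-treatment, 17 h at 37 degrees Celsius; CCF4 dye, ex 405nm, em 460nm and 530nm; %Activity from ratio; AC50.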

In assay [11] the target is Cytochrome P450 2C9 (Homo sapiens) (UniProt P11712). Description: qHTS Assay for Inhibitors and Substrates of Cytochrome P450 2C9 (AID 883; active = well fitted curve in the direction sought with a large enough effect; an effect the other way counts as inactive or inconclusive; note: nearly all actives have a fitted effect of over 60% in size; note: potency is the fitted concentration of half-maximal effect). To be noted: recombinant CYP2C9, luciferin-H luminescence, 60 min; series mostly up to 11.4 µM. A digest of the protocol: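 Human CYP2C9 (10nM) with Luciferin-H at 100uM (its KM) in 25mM KPO4; compound preincubated 10 min at 37C, then NADPH regeneration for 60 min at 37C. Luciferin read by luminescence after detection reagent; normalized to 57uM sulphaphenazole as full inhibition.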
Cytochrome P450 2C9 (Homo sapiens), sequence (P11712 whole entry, looked up): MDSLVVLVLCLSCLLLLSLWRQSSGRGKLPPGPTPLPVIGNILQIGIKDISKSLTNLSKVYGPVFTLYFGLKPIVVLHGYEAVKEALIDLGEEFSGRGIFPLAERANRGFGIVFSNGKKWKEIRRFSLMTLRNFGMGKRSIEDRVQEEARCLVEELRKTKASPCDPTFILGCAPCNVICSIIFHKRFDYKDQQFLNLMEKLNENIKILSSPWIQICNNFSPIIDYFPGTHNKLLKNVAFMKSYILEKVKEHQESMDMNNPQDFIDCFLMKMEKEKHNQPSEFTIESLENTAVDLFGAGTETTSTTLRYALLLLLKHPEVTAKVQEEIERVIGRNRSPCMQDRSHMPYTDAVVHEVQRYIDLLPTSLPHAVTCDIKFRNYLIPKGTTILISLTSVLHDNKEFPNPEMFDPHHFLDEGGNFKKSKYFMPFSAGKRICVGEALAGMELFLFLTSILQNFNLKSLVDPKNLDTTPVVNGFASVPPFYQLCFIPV

For assay [12], the target named is Cytochrome P450 3A4 (Homo sapiens) (UniProt P08684). Description: qHTS Assay for Inhibitors and Substrates of Cytochrome P450 3A4 (AID 884; active = well fitted curve in the direction sought with a large enough effect; an effect the other way counts as inactive or inconclusive; note: % is set by controls: 0 for no effect and ±100 for the full control effect; nearly all actives have a fitted effect of over 50% in size). To be noted: recombinant CYP3A4, Luciferin-PPXE luminescence; series mostly up to 57.1 µM. The gist of the method: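 20 nM human CYP3A4 with 25 uM Luciferin-PPXE (at KM) in 200 mM KPO4, preincubated 10 min with compound; NADPH regeneration started a 60 min RT reaction. Luciferin detected by luminescence, normalized to 57 uM ketoconazole as full inhibition.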
Cytochrome P450 3A4 (Homo sapiens), sequence (P08684 whole entry, looked up): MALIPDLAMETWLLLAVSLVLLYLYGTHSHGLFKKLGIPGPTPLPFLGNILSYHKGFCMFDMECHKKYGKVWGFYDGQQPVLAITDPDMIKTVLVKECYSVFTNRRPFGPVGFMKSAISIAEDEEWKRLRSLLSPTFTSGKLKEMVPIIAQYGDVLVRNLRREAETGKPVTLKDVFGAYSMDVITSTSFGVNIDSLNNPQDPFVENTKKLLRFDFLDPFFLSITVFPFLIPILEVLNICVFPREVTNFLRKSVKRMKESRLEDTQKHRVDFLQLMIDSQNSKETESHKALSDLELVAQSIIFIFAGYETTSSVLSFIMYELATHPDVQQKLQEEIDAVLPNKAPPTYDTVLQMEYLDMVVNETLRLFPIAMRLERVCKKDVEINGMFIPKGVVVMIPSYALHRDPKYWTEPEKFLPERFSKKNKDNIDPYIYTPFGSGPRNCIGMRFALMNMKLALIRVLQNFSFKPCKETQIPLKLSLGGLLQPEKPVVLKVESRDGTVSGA

Assay [13] addresses Cytochrome P450 2D6 (Homo sapiens) (UniProt P10635). Description: qHTS Assay for Inhibitors and Substrates of Cytochrome P450 2D6 (AID 891; active = well fitted curve in the direction sought with a large enough effect; an effect the other way counts as inactive or inconclusive;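 note: luciferin methyl ether substrate demethylated by CYP2D6 with NADPH regeneration; % is set by controls: 0 for no effect and ±100 for the full control effect; nearly all actives have a fitted effect of over 60% in size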). Particulars: recombinant CYP2D6, luciferin-ME EGE luminescence; series mostly up to 11.4 µM. The gist of the method:
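Human CYP2D6 (5 nM) with 30 uM Luciferin-ME EGE (at Km) in 100 mM KPO4, compound preincubated 10 min, then NADPH regeneration system for 60 min at room temperature. Luciferin read by luminescence; normalized to 1.43 uM quinidine.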

In assay [14] the target is Cytochrome P450 2C19 (Homo sapiens) (UniProt P33261). Description: qHTS Assay for Inhibitors and Substrates of Cytochrome P450 2C19 (AID 899; active = well fitted curve in the direction sought with a large enough effect; an effect the other way counts as inactive or inconclusive; note: nearly all actives have a fitted effect of over 60% in size; note: potency is the fitted concentration of half-maximal effect). Particulars: recombinant CYP2C19, luciferin-H EGE luminescence; series mostly up to 11.4 µM. A digest of the protocol: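 5 nM human CYP2C19 with 10uM Luciferin-H EGE (at KM) in 50mM KPO4, compound preincubated 10 min at 37C, then NADPH regeneration for 60 min at 37C. Luciferin read by luminescence after detection reagent; normalized to 57uM ketoconazole as full inhibition.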
Cytochrome P450 2C19 (Homo sapiens), sequence (P33261 whole entry, looked up): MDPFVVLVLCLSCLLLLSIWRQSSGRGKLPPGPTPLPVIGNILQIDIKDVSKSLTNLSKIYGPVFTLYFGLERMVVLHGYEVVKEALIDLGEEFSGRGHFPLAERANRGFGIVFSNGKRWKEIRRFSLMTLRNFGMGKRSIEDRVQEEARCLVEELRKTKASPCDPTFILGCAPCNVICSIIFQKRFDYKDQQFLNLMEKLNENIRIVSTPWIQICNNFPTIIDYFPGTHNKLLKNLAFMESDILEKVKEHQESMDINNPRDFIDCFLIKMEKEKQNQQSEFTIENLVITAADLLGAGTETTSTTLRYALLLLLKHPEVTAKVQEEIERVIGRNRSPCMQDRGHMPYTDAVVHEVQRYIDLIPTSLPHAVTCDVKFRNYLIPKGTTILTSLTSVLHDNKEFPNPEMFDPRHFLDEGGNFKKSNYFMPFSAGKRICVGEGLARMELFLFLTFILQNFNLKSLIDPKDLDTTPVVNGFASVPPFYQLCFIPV

The target in assay [15] is Cytochrome P450 3A4 (Homo sapiens) (UniProt P08684). Description: qHTS Assay for Activators of Cytochrome P450 3A4 (AID 885; active = well fitted curve in the direction sought with a large enough effect; an effect the other way counts as inactive or inconclusive; note: nearly all actives have a fitted effect of over 65% in size). To be noted: recombinant CYP3A4, Luciferin-PPXE luminescence, 60 min; series mostly up to 11.4 µM. The gist of the method:
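Human CYP3A4 (20 nM) with Luciferin-PPXE at 25 uM (its KM) in 200 mM KPO4; 10 min compound preincubation, then NADPH regeneration and 60 min reaction at RT. Luciferin read by luminescence; normalized to 57 uM ketoconazole full inhibition.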

A number with no mark means an inactive call. Inconclusive results are not listed. Active and inactive are the calls of the source. Unless noted, calls come from the whole dose curve; as a rule, active = well fitted curve in either direction with a large enough effect (not every such curve was filed as active); inconclusive = small, poorly fitted or top-dose-only effect, or another doubt; inactive = flat fitted curve, though single readings scatter.

Lysosomal acid glucosylceramidase (Homo sapiens), sequence (P04062 whole entry, looked up): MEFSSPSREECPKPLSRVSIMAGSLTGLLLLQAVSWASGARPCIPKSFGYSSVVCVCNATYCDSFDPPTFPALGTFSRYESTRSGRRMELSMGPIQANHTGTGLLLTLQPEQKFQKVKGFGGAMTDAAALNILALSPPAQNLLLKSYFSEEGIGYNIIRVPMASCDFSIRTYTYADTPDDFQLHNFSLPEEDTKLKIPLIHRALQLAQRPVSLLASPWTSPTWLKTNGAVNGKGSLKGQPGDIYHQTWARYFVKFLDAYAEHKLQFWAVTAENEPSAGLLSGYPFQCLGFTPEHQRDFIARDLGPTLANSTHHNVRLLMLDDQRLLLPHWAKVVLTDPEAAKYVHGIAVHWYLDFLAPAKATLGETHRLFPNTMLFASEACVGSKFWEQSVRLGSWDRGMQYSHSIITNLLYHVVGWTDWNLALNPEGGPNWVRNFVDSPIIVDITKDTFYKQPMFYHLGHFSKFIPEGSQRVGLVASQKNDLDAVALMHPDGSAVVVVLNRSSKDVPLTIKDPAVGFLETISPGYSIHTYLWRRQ
Cytochrome P450 1A2 (Homo sapiens), sequence (P05177 whole entry, looked up): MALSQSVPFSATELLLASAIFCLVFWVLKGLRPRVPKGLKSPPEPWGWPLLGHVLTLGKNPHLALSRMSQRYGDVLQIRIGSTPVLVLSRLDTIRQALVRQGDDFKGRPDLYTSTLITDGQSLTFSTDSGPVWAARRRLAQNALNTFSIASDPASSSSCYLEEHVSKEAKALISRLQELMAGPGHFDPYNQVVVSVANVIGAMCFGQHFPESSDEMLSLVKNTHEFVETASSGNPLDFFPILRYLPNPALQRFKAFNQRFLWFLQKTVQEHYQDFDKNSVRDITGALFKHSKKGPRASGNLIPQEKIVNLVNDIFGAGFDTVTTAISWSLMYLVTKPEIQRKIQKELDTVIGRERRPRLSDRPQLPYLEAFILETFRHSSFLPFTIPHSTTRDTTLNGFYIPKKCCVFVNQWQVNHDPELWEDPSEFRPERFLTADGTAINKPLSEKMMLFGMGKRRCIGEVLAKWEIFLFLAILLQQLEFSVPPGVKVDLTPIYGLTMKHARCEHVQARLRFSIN
Cytochrome P450 2D6 (Homo sapiens), sequence (P10635 whole entry, looked up): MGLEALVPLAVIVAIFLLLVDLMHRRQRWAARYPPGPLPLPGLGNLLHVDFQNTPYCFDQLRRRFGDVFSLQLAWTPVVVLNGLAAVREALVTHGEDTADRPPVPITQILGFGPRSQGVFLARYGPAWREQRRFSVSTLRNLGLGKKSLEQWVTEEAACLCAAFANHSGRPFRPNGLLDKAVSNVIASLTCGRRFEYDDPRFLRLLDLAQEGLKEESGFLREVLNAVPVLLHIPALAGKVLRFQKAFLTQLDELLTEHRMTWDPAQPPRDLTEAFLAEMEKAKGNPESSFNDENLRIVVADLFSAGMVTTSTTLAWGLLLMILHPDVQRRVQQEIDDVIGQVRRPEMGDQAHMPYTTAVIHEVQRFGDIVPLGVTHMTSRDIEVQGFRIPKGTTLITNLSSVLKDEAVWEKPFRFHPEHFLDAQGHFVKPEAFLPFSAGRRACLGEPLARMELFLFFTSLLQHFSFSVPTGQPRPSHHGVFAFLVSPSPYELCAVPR

Regarding `CN[C@@H]1NC(=O)c2ccccc2N1Cc1ccc(F)cc1`, the Potency is more than 11.4 µM in assay [1], more than 46 µM in assay [6] and more than 9.22 µM in [7]. Moreover, the activity change, negative = inhibition was 4.91% in assay [2], -7.6% [at 2.29 µM] in assay [3] and 7.06% in [4]. In addition, the activity, negative = inhibition in assay [5] was 4.09%. Besides, the Potency result in [8] and in assay [9] was “inactive” in each case. For the same compound, in assay [10], the activation is -6.12%.
With `O=C(O)CSC1=NCCN1`, the Potency in [1] is more than 11.4 µM; in [6], more than 46 µM; in assay [7], more than 9.22 µM. Besides, the activity change, negative = inhibition in [2] was 17%; in assay [4] it was 7.29%; in assay [12], 7.95% [at 11.4 µM]. For the same compound, the Potency result in assay [3], in assay [8], in [11], in [13] and in assay [14] was “inactive” each time. For the same compound, in [5], the activity, negative = inhibition is 4.64%.
In the case of `Nc1nc(-c2cccs2)cs1`, the Potency in [1] was more than 11.4 µM; in [6] it was more than 46 µM; in [7] it was more than 9.22 µM. Also, the activity change, negative = inhibition in assay [2] is 1.24%; in assay [3], -30.1% [at 2.29 µM]; in assay [4] it was 6.96%. In assay [5], the activity, negative = inhibition is 5.4%. In addition, the Potency result in assay [9] and in [15] was “inactive” each time.
Consider `O=C1C(=O)c2ccccc2C(O)=C1C(CCc1ccccc1)C1=C(O)c2ccccc2C(=O)C1=O`, for which the Potency in assay [1] is more than 11.4 µM; in assay [6], more than 46 µM; in assay [7] it was more than 9.22 µM; in [11], 3.16 µM (active). In addition, the activity change, negative = inhibition in [2] was -6.25%; in [3] it was -21.3% [at 2.29 µM]; in assay [4], 6.66%. Moreover, in assay [5], the activity, negative = inhibition was -1.13%. For the same compound, the Potency result in assay [9] is “inactive”.
Consider `O=C(Nc1cccc(Cl)c1)Nn1cnnc1`, for which the Potency in assay [1] is more than 11.4 µM; in assay [3], 3.16 µM (active); in assay [6], more than 46 µM. The activity change, negative = inhibition in assay [2] was 0.989%; in assay [4], -6.38%. The activity, negative = inhibition in assay [5] was -6.44%. Besides, the Potency entry in assay [8], in assay [9] and in [15] was “inactive” in each case.
On to `C[Si](C)(c1ccc(C(=O)O)cc1)c1ccc(C(=O)O)cc1`, for which the Potency is more than 11.4 µM in [1] and more than 46 µM in [6]. Moreover, the activity change, negative = inhibition in assay [2] is -1.98%; in assay [4], -2.05%. For the same compound, the Potency entry in assay [3], in [8] and in [9] was “inactive” throughout. The activity, negative = inhibition in [5] is 14.2%.
Regarding `O=C1c2ccccc2C(=O)c2c1ccc(C(=O)O)c2-c1ccc2ccccc2c1`, the Potency is more than 11.4 µM in assay [1]; 1.26 µM (active) in assay [3]; more than 46 µM in assay [6]; more than 9.22 µM in [7]; 1.58 µM (active) in assay [11]; 2.51 µM (active) in assay [14]. In addition, the activity change, negative = inhibition was 1.13% in assay [2] and 16.7% in assay [4]. For the same compound, in assay [5], the activity, negative = inhibition is -16.8%. The Potency result in assay [9] was “inactive”.
For the compound `O=S(=O)(c1ccccc1)N1CCC[C@@]2(CCN(Cc3ccccc3)C2)C1`, the Potency in assay [1] was more than 11.4 µM; in [3] it was 20 µM (active); in assay [7], more than 46 µM. The activity change, negative = inhibition in [2] is 6.44%; in assay [4] it was -28.9%. Further, the activity, negative = inhibition in assay [5] is -5.04%. In addition, the Potency entry in assay [8], in assay [9] and in [15] was “inactive” in each case.
